Compound activity deposited in PubChem by several laboratories.
Keap1 Nrf2 FP: disrupts human Keap1 binding to Nrf2 peptide | Q14145 | Keap1 Kelch-Nrf2 peptide fluorescence polarization, 1536-well | inhibition, % at 9.4 µM | 340,000 compounds, 0.15% hits | AID 504523; in the data active = inhibition above about 12%;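 note: human Keap1 Kelch domain with fluorescein labeled Nrf2 9mer peptide probe; 0% = neutral control wells and 100% = peptide positive control; higher means more block of Keap1 binding to Nrf2 peptide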
LANA DNA inh: KSHV C-LANA DNA binding inhibition | inhibition, % at 9 µM | MBP-C-LANA/FAM-LBS DNA binding, fluorescence polarization | AID 504423 | 340,000 compounds, 0.078% hits;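 active = highest replicate inhibition at or above 60% at 9 µM, even if other replicates fall short; inactive = all replicates below 60% inhibition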;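 note: 0% = neutral control wells and 100% = 4 µM acridine orange control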
cardiac RTF act: increases calcium sensitivity of human cardiac regulated thin filaments | AID 493008 | IANBD-labeled TnC RTF fluorescence at EC20 calcium; 0% EC20 calcium, 100% full calcium | activation, % at 7.2 µM | 340,000 compounds, 0.24% hits | P19429+P45379;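 active = activation above the mean over all tested compounds plus 3 SD, cut at about 30% in these data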;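 note: rise in fluorescence read as greater calcium sensitivity of cardiac thin filaments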
LANA-H2A inh: blocks KSHV LANA binding to histone H2A/H2B. cell-free LANA-H2A/H2B peptide, fluorescence polarization. inhibition, % (no concentration beside the values). Q9QR71. AID 2629. 320,000 compounds, 0.6% hits; in the data active = inhibition mostly above about 10%, no sharp cut-off; inactive = mostly below about 6.7%
Target sequence (Q9QR71 whole entry, looked up): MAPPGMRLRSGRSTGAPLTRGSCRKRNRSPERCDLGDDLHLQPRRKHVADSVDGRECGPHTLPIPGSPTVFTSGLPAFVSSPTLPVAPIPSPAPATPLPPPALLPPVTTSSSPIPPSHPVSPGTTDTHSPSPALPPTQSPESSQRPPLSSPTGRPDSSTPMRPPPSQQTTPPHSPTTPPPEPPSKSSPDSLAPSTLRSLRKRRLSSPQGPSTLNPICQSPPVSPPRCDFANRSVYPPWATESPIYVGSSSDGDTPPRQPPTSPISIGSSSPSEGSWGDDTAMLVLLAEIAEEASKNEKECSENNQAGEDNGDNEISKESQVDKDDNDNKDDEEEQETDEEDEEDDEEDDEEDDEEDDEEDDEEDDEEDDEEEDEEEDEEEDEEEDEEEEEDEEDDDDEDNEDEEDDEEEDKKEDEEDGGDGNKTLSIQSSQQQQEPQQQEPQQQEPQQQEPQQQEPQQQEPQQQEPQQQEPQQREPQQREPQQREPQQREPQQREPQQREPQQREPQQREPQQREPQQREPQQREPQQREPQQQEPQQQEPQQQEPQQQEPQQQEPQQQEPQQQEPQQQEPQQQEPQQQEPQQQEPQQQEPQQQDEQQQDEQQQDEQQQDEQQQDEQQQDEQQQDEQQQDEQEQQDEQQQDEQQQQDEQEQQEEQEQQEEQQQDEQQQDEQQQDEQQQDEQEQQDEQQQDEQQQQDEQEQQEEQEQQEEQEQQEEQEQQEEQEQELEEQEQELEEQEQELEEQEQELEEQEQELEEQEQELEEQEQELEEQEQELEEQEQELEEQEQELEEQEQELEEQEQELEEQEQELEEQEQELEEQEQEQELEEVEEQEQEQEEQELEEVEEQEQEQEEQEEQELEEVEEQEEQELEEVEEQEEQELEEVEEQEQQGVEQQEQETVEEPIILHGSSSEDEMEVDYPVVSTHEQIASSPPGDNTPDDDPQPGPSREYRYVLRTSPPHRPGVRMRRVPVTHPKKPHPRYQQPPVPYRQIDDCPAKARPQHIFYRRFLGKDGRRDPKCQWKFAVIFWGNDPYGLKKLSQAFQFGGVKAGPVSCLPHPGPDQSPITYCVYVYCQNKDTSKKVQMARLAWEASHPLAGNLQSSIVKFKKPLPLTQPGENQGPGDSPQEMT
Cardiac RTF inh: cardiac RTF calcium desensitization; P19429+P45379; IANBD-labeled cardiac RTF, Ca2+ fluorescence; inhibition, % at 7.15 µM; 340,000 compounds, 0.12% hits; AID 493244;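 active = inhibition above the mean inhibition of all tested compounds plus 3 SD, cut at about 17% in these data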;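 note: assay run at fixed EC70 calcium of 1.6 mM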
* hit, by the source's call; i = inactive; x = not tested or not shown; + = active, no number. A selection: hits, their analogues and other compounds. The true share with any hit is near 1%.

SMILES | Keap1 Nrf2 FP | LANA DNA inh | cardiac RTF act | LANA-H2A inh | Cardiac RTF inh
O=S(=O)(CC=CCS(=O)(=O)c1ccccc1)c1ccccc1 | -2.1 | -2.7 | 1.4 | x | -9.3
CCCCN(C)C1=CC2=CC(=C(C#N)C#N)CCC2CC1 (stereo not given) | -129.2 | -18.4 | + | -0.2 | i
O=C(COC(=O)CC1CCS(=O)(=O)C1)Nc1ccc(F)cc1 (stereo not given) | -9.8 | -0.7 | -0.9 | 1.4 | -7.8
CCOc1ccc(C2C=C(c3ccc(C)cc3)Nc3nnnn32)cc1 (stereo not given) | -0.4 | 7.0 | 54.2* | 6.3 | -76.2
O=C1NC[C@@H](c2ccccc2)OC(=O)[C@H](Cc2ccc(F)cc2)C/C=C\C[C@@H]1CC(=O)N(CCO)Cc1ccccc1 | -8.1 | -1.2 | 7.8 | 1.8 | 1.5
CC1=C(C(N)=O)C(c2ccc(Br)cc2)n2nc(CCCO)nc2N1 (stereo not given) | -2.4 | 1.8 | -2.1 | 15.8* | -3.1
COc1ccc(Cl)cc1C(=O)N1CCN(Cc2ccc3c(c2)OCO3)CC1 | -3.4 | -1.7 | 1.2 | 14.3* | -6.1
CCOc1ccc2c(c1)c1nc3ccccc3nc1n2C | -59.9 | 14.9 | -5.0 | 38.9* | -0.9
NC(=O)c1ccc(NC(=O)C2COc3ccccc3O2)cc1 (stereo not given) | 69.5* | x | -0.8 | -4.6 | -2.9
CCCCC1=CC2=C(c3ccco3)C(=O)C(C)(OC(=O)c3ccc(OC)cc3)C(=O)C2=CN1c1ccccc1 (stereo not given) | -2.8 | -1.1 | -8.5 | -0.5 | -8.1
COc1ccc(CNC(=O)CSc2n[nH]c(C)c2[N+](=O)[O-])cc1 | -5.3 | 0.2 | 3.0 | 2.5 | -4.1
Cc1ccccc1OCC(=O)OCC(=O)c1c[nH]c2ccccc12 | 4.9 | 2.9 | -3.5 | x | -1.8
O=C(O)c1cccc2cccc(-c3c4ccc(=O)c(O)c-4oc4c(O)c(O)ccc34)c12 | 7.5 | 86.6* | -43.6 | x | 78.8*
CCOc1ccc(C2CC(c3ccccc3C)n3nc(N)nc3N2)cc1 (stereo not given) | 2.3 | 1.7 | 0.0 | 32.5* | -2.3
COc1cc(NC(=O)CN2C(=O)COc3ccccc32)cc(OC)c1 | -4.2 | 0.1 | -1.2 | x | -0.9
O=C(CNS(=O)(=O)c1ccccc1Br)OCC(=O)N1CCc2ccccc21 | 1.0 | 0.2 | 0.4 | 0.5 | -3.6
NC(=O)C1CCN(C(=S)NC2CC3C=CC2C3)CC1 (stereo not given) | -0.1 | -3.0 | -5.9 | 0.4 | 1.1
Cc1nc2sccn2c(=O)c1CCN1CCC(=C(c2ccc(F)cc2)c2ccc(F)cc2)CC1 | 1.5 | -0.6 | -0.2 | 8.3* | -13.3
Cc1cc(NC(=O)CSc2nnc(-c3ccc(Br)o3)n2Cc2ccccc2)no1 | 3.8 | 3.1 | 3.5 | 12.5* | -13.6
Cc1ccc(S(=O)(=O)N2CCC(C(=O)NCc3ccccc3Cl)CC2)cc1 | -4.7 | -0.5 | 12.4 | 93.3* | 0.3
CC1=[N+](C)N(c2ccccc2)C(=O)C1N=C/C=C/c1ccccc1 (stereo not given) | -5.1 | 70.5* | -6.5 | 3.1 | -1.0
N#Cc1ccc(C#Cc2ccc3oc4ccccc4c(=O)c3c2)cc1 | 1.1 | 0.5 | 10.0 | 25.2* | -2.3
CCN(CC)C1=CC2=CC(=C(C#N)C#N)CCC2CC1 (stereo not given) | -112.7 | -3.4 | + | -4.2 | i
Cc1c(/C=N/NC(=O)c2cccnc2)c2ccccc2n1Cc1ccccc1 | 1.6 | 1.3 | x | 11.8* | x
CCCCCCc1cc2cc(-c3nnc(-c4ccccc4OC)o3)c(=O)oc2cc1O | -8.7 | -0.7 | -1.4 | 10.3* | -10.6
SMILES | Keap1 Nrf2 FP | LANA DNA inh | cardiac RTF act | LANA-H2A inh | Cardiac RTF inh
Cc1nn(-c2ccccc2)c(Cl)c1C(=O)NCC1CCCO1 (stereo not given) | -1.3 | 0.6 | -0.7 | 23.7* | 2.9
O=C(N/N=C/c1ccc(F)cc1)c1ccc(OCc2ccccc2)cc1 | 1.0 | -1.6 | 2.3 | 1.1 | -5.2
CN(C)C1(CNC(=O)C2CCC(=O)N(Cc3ccc(Cl)cc3)C2)CCCCC1 (stereo not given) | 2.0 | -0.7 | 5.6 | 11.2* | -10.2
CC(C)n1cc(C#N)c(N)n1 | 1.3 | -0.6 | -4.2 | x | -12.1
Cn1c(=O)c2c(nc(N3CCOCC3)n2CCSc2ncccn2)n(C)c1=O | -4.8 | 0.5 | 5.4 | 11.2 | -4.9
CCOC(=O)C1(CCOC)CCN(Cc2nc(C(C)C)cs2)CC1 | 0.1 | -0.2 | 4.6 | 2.3 | 6.9
CCCCC(=O)N/N=C/c1ccc(-c2ccc([N+](=O)[O-])cc2)o1 | -2.8 | 1.7 | -0.2 | 2.9 | 4.1
N=C1/C(=C/c2cccn2Cc2ccc(F)cc2)C(=O)N=C2SC=CN12 | -6.7 | 1.9 | 6.6 | 5.0 | -5.8
CCOc1ccc(CCn2c(-c3ccco3)nc3ccccc3c2=O)cc1OCC | -3.1 | 0.8 | 2.5 | 10.8* | -5.1
NC[C@@H]1O[C@H](O[C@H]2[C@@H](O)[C@H](O[C@@H]3[C@@H](O)[C@H](N)C[C@H](N)[C@H]3O[C@H]3O[C@H](CO)[C@@H](O)[C@H](O)[C@H]3N)O[C@@H]2CO)[C@H](N)[C@@H](O)[C@@H]1O | x | x | x | -2.6 | x
NC(=O)c1c(-c2ccccc2)oc2ccc(O)cc12 | -4.2 | -1.8 | 5.4 | 17.1* | -7.4
O=C(NCc1cccc(C(F)(F)F)c1)c1cccc2c1C(=O)c1ccc(N3CCC(Cc4ccccc4)CC3)cc1S2(=O)=O | -1.6 | 9.5 | 95.0* | -1.8 | -193.5
CC(=O)c1ccccc1NC(=O)c1ccc(OCc2c(C)noc2C)cc1 | -6.4 | 3.8 | -3.6 | -0.4 | 4.3
Cc1ccc(NCC(=O)N/N=C/c2ccc(OC(=O)c3ccco3)cc2)cc1 | -0.9 | -2.3 | 1.6 | 1.0 | -5.0
Cc1cc(-c2ccccc2C(=O)O)on1 | -6.9 | -0.8 | 13.6 | -5.0 | -4.7
COc1cc(/C=C2/C(C)=C(C#N)c3nc(N)c(C#N)c(C)c32)ccc1OCC(=O)O | -3.1 | 5.6 | x | -2.0 | x
CC(CNC(=O)CCc1nnc(CCC2CCCCC2)o1)c1ccccc1 (stereo not given) | -3.1 | 1.2 | -2.7 | -4.3 | -7.9
CCOC(=O)c1cnc2ccccc2c1Nc1ccc2c(c1)OCCO2 | -1.3 | -0.1 | -3.1 | 15.9* | -3.2
COc1cc(NC(=O)[C@H]2CSCN2C(=O)[C@@H]2CCC(=O)N2)cc(OC)c1OC | -3.9 | -0.6 | 5.4 | 14.3* | -11.2
CN(c1ccc(O)cc1)c1nc(-c2ccccc2)cs1 | -3.8 | -0.6 | -5.5 | + | 4.4
CCOC(=O)Nc1nnc(CCc2ccccc2)s1 | -8.0 | -2.4 | -4.1 | 3.7 | -24.5
C[C@@H]1CN([C@H](C)CO)C(=O)c2cc(NC(=O)Nc3ccc4c(c3)OCO4)ccc2O[C@H]1CN(C)Cc1ccncc1 | -0.6 | -2.0 | 4.7 | + | 1.2
CCOC(=O)N1CCN(C(=O)c2cc3cc(C)ccc3[nH]2)CC1 | 3.0 | -0.1 | -5.4 | 12.8* | 4.8
Cc1c(NC(=O)C(C)OC(=O)CCc2ccccc2)c(=O)n(-c2ccccc2)n1C (stereo not given) | -5.0 | 0.4 | -0.4 | -0.7 | -4.8
COc1cc(/C=C2\SC(=S)N(NC(=O)c3cccnc3)C2=O)ccc1O | -20.1 | -12.1 | 6.7 | -2.2 | -6.9
CCCN(CC(=O)Nc1ccccc1C)C(=O)Cc1c(C)nc2ccccc2c1C | -0.6 | 0.7 | 1.5 | 139.7* | 0.6
